SMN2 splice enh – enhancers of SMN2 splice variant expression; HEK293 SMN2-luciferase splicing reporter, luminescence, 30-36 h; Potency, µM (highest dose often 46.1 µM), for the others: at the top dose activity change, positive = activation, most hits filed as activators; 210,000 tested, 2.8% active; AID 1458; also: % of control where 0% means no effect; nearly all actives have a fitted effect of over 55% in size
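HEK293 cells carry an SMN2 minigene-luciferase reporter in which exon 7 inclusion puts luciferase in frame. Cells were seeded at 2000 cells/well, attached for 10-12 hours, then exposed to compounds for 30-36 hours at 37C before ONE-Glo luminescence.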
ELG1 genotox – genotoxicity induction in ELG1-luciferase HEK293T cells; HEK293T ELG1-luciferase reporter, luminescence, 16 h; Potency, µM (highest dose often 46 µM), without a hit: top-dose activity change, positive = activation, hits mostly activators; 330,000 tested, 1.3% active; AID 504466; also: % of control where 0% means no effect; nearly all actives have a fitted effect of over 60% in size
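HEK293T cells expressing luciferase-tagged ELG1 were exposed to compound or DMSO vehicle for 16 hr at 37 °C and 5% CO2. Luciferase activity was then measured with ONE-Glo after 30 min at room temperature.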
NPC1 prom act – activators of NPC1 promoter; 320,000 tested, 2.4% active; Potency, µM (doses to about 9.22 µM), for inactives: top-dose activation, most hits filed as activators; Huh7 NPC1 promoter luciferase reporter, 24 h; also: % of control where 0% means no effect; nearly all actives have a fitted effect of over 60% in size
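Quantitative HTS used a cell-based reporter: Huh7 cells stably bearing the NPC1 promoter upstream of luciferase were treated with compounds for 24 h, and promoter activation was read as luminescence.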
FLuc counter – inhibits or activates purified firefly luciferase, miR-21 counter-screen; P08659; purified FLuc, Km substrates, luminescence inhibition; Potency, µM (doses to about 57.5 µM), for inactives: at the top dose activity change, negative = inhibition, actives largely listed as inhibitors; 360,000 tested, 6.9% active; AID 588342;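 also: plate controls were vehicle for no effect and reference inhibitor for full effect; nearly all actives have a fitted effect of over 55% in size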
Target sequence (P08659 whole entry, looked up): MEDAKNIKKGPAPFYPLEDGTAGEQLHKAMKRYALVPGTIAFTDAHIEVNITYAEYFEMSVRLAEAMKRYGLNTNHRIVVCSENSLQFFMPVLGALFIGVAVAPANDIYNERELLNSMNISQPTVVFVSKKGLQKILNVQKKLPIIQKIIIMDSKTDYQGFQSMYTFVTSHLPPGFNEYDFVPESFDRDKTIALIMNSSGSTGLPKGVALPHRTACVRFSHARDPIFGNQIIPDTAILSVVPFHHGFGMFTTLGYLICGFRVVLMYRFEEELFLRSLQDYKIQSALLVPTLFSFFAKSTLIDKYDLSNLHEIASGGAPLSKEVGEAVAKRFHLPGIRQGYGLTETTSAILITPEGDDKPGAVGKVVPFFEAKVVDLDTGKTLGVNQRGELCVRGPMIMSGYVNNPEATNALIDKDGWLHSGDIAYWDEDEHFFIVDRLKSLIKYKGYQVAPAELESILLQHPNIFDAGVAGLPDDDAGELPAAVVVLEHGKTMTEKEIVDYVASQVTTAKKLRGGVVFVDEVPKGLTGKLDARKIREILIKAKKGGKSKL
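Purified P. pyralis luciferase (10nM final) with 10uM D-luciferin and 10uM ATP (Km levels) in 50mM Tris acetate pH 7.5, 10mM Mg acetate, 0.01% Tween-20, 0.05% BSA; qHTS 6-point titration, ~60 µM downward; luminescence read.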
ELG1 repair inh – inhibitors of ELG1-dependent DNA repair in HEK293T cells. HEK293T ELG1-luciferase reporter, luminescence, 16 h; DNA damage induced by 5-fluorouridine. Potency, µM (highest dose often 46.1 µM), for inactives: at the top dose activity change, negative = inhibition, usual class: inhibitors. 330,000 tested, 2.3% active. AID 504467; also: % is scaled to controls: 0 for no effect and ±100 for the full control effect; nearly all actives have a fitted effect of over 55% in size
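Overnight (16 hr) co-exposure of 2,000 cells/well to 5-fluorouridine and compound at 37 °C preceded detection. Luciferase was quantified via ONE-Glo luminescence; loss of signal denotes inhibition.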
Rab9 prom act – activates the Rab9 promoter | Huh7 Rab9 promoter-luciferase reporter, luminescence, 24 h | Potency, µM (titrated, usually from 9.22 µM), without a hit: top-dose activation, negative = inhibition, most hits filed as activators | 320,000 tested, 2.8% active | AID 485297; also: % of control where 0% means no effect; nearly all actives have a fitted effect of over 60% in size
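Luciferase signal after 10 min detection reagent at ambient indicates Rab9 promoter upregulation; stably transfected Huh7 cells were treated 24 h with compound in DMSO at 37 °C, 5% CO2.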
The depositor's hits bear a star; ? = inconclusive; . = not tested or not shown; [ ] = remark or other dose. Sampled rows, rich in hits. Any-hit rate of the full collection: about 9.3%. Calls follow the shape of the dose curve; as a rule, active = well fitted curve in the direction sought with a large enough effect; inconclusive = small, poorly fitted or top-dose-only effect, or another doubt; inactive = no such curve, though single readings can be large; an effect the other way counts as inactive or inconclusive. Potency is read from the fitted curve at half-maximal effect.

SMILES	SMN2 splice enh	ELG1 genotox	NPC1 prom act	FLuc counter	ELG1 repair inh	Rab9 prom act
Cc1ccc(C)c(N=Nc2ccc(O)c3ncccc23)c1	-96%	?	?	11µM*	?	8%
CCOc1cccc(C(=O)Nc2cccc(-c3nnc(-c4ccc(C)cc4)o3)c2)c1	-19%	9%	-12%	0%	-3%	-27%
C=CCn1c(SCC(=O)NCc2ccc3c(c2)OCO3)nnc1C1CCCCC1	-20%	-6%	3%	4%	?	3%
Cc1ccc(C(C[N+](=O)[O-])c2c(-c3ccccc3O)[nH][nH]c2=O)cc1 (stereo unspecified)	4%	2%	3%	-18%	-4%	10%
O=C(c1ccc(Cl)cc1)N1CCCCC(Sc2nnc(-c3ccc4c(c3)OCO4)o2)C1=O (stereo unspecified)	-87%	?	?	1.9µM*	?	?
CCn1c(C)nc2cc(S(N)(=O)=O)ccc21	.	2%	0%	-1%	13%	-5%
Cc1cccc(NC(=O)Cn2nnc(C(=O)Nc3ccc(F)c(Cl)c3)c2N)c1	.	0%[9.26 µM]	-3%	-1%	10%	-2%
CCCCC(=O)Nc1cccc(NC(=O)c2ccc(Br)o2)c1	35µM*	-2%	2%	5%[2.3 µM]	?	?
O=C(/C=C/c1ccco1)Oc1ccc(C(=S)N2CCOCC2)cc1	-55%	17%	0%	?	-4%	-2%
O=C1NN(c2ccccc2)C(=O)/C1=C\c1ccccc1OCC(=O)N1CCOCC1	15%	-1%	-4%	?	9%	9%
CCOC(=O)/C(C#N)=C/c1ccc(N2CCN(C)CC2)cc1	5%	-2%	-2%	27µM*	?	1%
COc1cccc(CNC(=O)c2ccccc2NC(=O)C2=C(C)OCCS2)c1OC	.	-11%	6%	-8%	12µM*	4%
Brc1csc(C=Nc2ccc3c(c2)OCCOCCOCCOCCO3)c1	-4%	2%	-2%	3%	?	0%
CCN(CC)c1ccc(/C=N/NC(=S)NC)c(O)c1	.	14%	19%	?	?	2%
CC(=O)Nc1c(C)ccc2nsnc12	10%	-1%	-2%	3%	?	-7%
O=C(Nc1ccc(S(=O)(=O)N2CCOCC2)cc1)c1ccco1	-8%	3%	-3%	5%	3%	-7%
N/C(CS(=O)(=O)c1ccccn1)=N\OC(=O)c1ccc(Cl)cc1	.	9%	2%	-13%	?	-3%
O=C(NCc1ccccn1)C1CCN(C(=O)c2cc3sccc3n2Cc2ccc(F)cc2)CC1	-41%	-13%	6%	0%	21µM*	2%
CCOc1ccc(NC(=S)NC(=O)c2c(Br)cnn2C)c([N+](=O)[O-])c1	3%	2%	8%	6µM*	24%	17%
O=C(c1cnn(-c2ccccc2)c1)c1ccc2ccccc2c1O	13µM*	?	?	7.6µM*	?	?
COc1cccc(OCc2nc3ccccc3[nH]2)c1	13µM*	?	3.2µM*	6.7µM*	?	3.5µM*
Cn1cc(Br)c(C(=O)NNC(=O)c2ccc(Cl)cc2)n1	?	?	22%	19µM*	?	29%
C=CCn1c(=N)n(CC(=O)c2ccccc2)c2ccccc21	.	-5%	13%	-3%	1%	2%
COc1cc(CNc2nc(C)c([N+](=O)[O-])c(C)c2C#N)cc(OC)c1OC	-58%	1%	-1%	2%	7.3µM*	2%
CCc1cc2c(=O)[nH]c(-c3ccccn3)nc2s1	10µM*	?	4.5µM*	6µM*	?	?

From PubChem BioAssay
